This passage reports composite z-score and composite Z-score results from PubChem BioAssay.

SMILES strings stand for the structures. Calls of active or inactive are those of the source.

For one test, the target named is Albumin (Bos taurus) (UniProt P02769). The experiment in a line: bovine serum albumin binders on microarray, profiling panel, artefact control for SMM control protein annotation, biochemical, small-molecule microarray, Alexa647 label, 635/667 nm fluorescence (AID 1118).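 Note: score merges 667 nm emission intensity and signal-to-noise per printed compound spot.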 As to conditions: BSA-A647 binding, fluorescence 635 nm, higher = more signal.
Test [1] in a line: small-molecule microarray binders of probe aXIP, primary screen, biochemical, NeuroSMM set, 635/667 nm fluorescence (AID 1119).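 Note: probe is the protein aXip251-270 applied at 1 µg/mL to compound-printed slides; binding of probe to printed compounds measured as 667 nm fluorescence plus signal to noise.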 As to conditions: higher = more signal, called active from +8 up or from −8 down.
The nature of test [2]: small-molecule binders of probe aNOTCH3, primary screen, biochemical, small-molecule microarray, 635/667 nm fluorescence (AID 1120).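 Note: probe is a biotin-tagged antibody raised against NOTCH3 rather than NOTCH3 protein; score merges spot fluorescence near 667 nm with spot signal to noise.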 As to conditions: higher = more signal.
Test [3] can be described thus: small-molecule binders of probe aNOTCH2, primary screen, biochemical, small-molecule microarray, 635/667 nm fluorescence (AID 1121).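 Note: score merges feature fluorescence read at 667 nm with its signal to noise.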 The settings on record: higher = more signal.
The target in test [4] is Carbonic anhydrase 2 (Homo sapiens) (UniProt P00918). The experiment in a line: CAII small-molecule binders, profiling panel, biochemical, small-molecule microarray, Alexa647-labelled CAII (AID 1122). As to conditions: CAII-A647 binding fluorescence, higher = more signal.
Test [5] in a line: COS7 lysate on small-molecule microarray, probe aHis, 635 nm (AID 1123).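 Note: z-score combines 667nm fluorescence intensity with signal-to-noise per printed compound spot.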 As to conditions: COS7 cell lysate, fluorescence, higher = more signal.
A short description of test [6]: compound binding in COS7 lysate, probe aLAP1, primary screen, cell lysate, small-molecule microarray (AID 1124).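 Note: lysate comes from COS7 cells expressing LAP1 and is applied at 0.3 µg/mL; score merges spot fluorescence near 667 nm with signal-to-noise over triplicate slides.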 As to conditions: probe aLAP1, fluorescence, higher = more signal.
The test system of the next test is Sam68 (KHDRBS1). The experiment in a line: Sam68 small-molecule binders, primary screen, biochemical, small-molecule microarray, 635 nm fluorescence (AID 1125).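 Note: score merges 667 nm channel intensity with signal to noise over triplicate slides.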 As to conditions: small-molecule microarray binding, higher = more signal.
Test [7] concerns Chordin-like protein 2 (CHRDL2). The experiment in a line: CHRDL2 small-molecule binders, primary screen, biochemical, small-molecule microarray, 635 nm fluorescence (AID 1126).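 Note: printed compound slides probed with Chrdl2 protein at 4 µg/mL for 1 h at 4 C; score merges 667 nm emission intensity with signal to noise over three replicate slides.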 The settings on record: small-molecule microarray binding, fluorescence 635 nm; higher = more signal.
For test [8], the target named is Concanavalin-A (Canavalia ensiformis) (UniProt P02866). The experiment in a line: ConA small-molecule binders, primary screen, artefact control for SMM control protein annotation, biochemical, small-molecule microarray, Alexa647 label, 635 nm (AID 1127).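 Note: z combines 667 nm emission intensity with signal-to-noise across three replicate slides.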 The settings on record: ConA-A647 binding fluorescence, higher = more signal.
Concanavalin-A (Canavalia ensiformis), sequence (P02866 whole entry, looked up): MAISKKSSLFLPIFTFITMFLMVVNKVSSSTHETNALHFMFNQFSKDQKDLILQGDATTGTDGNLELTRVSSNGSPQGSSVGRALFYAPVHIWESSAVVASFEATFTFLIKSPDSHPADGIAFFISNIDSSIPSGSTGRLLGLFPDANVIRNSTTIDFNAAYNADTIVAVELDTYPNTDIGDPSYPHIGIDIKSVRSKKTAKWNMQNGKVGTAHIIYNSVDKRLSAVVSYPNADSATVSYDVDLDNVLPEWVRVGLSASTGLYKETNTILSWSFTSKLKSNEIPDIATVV

Albumin (Bos taurus), sequence (P02769 whole entry, looked up): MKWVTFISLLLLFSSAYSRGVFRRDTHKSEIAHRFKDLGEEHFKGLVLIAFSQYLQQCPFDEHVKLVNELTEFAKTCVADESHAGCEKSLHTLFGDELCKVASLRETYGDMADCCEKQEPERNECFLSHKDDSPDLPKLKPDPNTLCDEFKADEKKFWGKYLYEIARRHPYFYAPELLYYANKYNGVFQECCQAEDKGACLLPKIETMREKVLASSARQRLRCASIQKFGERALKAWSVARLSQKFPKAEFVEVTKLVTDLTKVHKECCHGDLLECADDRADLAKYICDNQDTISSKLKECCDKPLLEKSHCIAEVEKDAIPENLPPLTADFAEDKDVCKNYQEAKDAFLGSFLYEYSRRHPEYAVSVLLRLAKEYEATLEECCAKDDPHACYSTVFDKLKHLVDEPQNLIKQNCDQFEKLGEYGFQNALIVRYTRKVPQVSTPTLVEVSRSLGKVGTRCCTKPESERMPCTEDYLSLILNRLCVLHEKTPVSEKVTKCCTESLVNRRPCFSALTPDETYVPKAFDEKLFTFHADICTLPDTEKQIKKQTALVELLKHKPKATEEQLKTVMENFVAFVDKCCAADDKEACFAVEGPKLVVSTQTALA

Turning to `Cc1ccc(S[C@]2(C(=O)NC3CC3)CC(=O)N(Cc3ccccc3Cl)[C@@H]2c2ccc(CO)cc2I)cc1`, the composite z-score in the test with Albumin (Bos taurus) is 0.257; in [2], -0.0967; in [3], -0.0419; in test [4] it was 0.68; in [5], 2.52; in [6] it was 0.944. Moreover, the composite z-score in the test with Sam68 (KHDRBS1) came out at 1.13; in [7], 0.506; in test [8], 0.904. Also, the composite Z-score in test [1] was 0.331 (inactive).
With `Cc1ccc(S[C@]2(C(=O)NCC(F)(F)F)CC(=O)N(Cc3ccccc3)[C@@H]2c2ccc(CO)cc2)cc1`, the composite z-score in the test with Albumin (Bos taurus) is -0.597; in test [2] it was -0.115; in test [3] it was -0.119; in test [4], 0.699; in [5], 0.973; in test [6] it was -0.0477. Moreover, the composite z-score is 0.619 in the test with Sam68 (KHDRBS1), -1.23 in test [7] and -0.643 in test [8]. The composite Z-score in test [1] was 0.363 (inactive).
In the case of `COc1cc2c(cc1OC)CN(C(=O)[C@H]1[C@@H]3C(=O)O[C@@H](c4ccccc4)[C@@H](c4ccccc4)N3[C@@H](c3ccc(OCCO)cc3)[C@]13C(=O)Nc1ccc(C#CC4(O)CCCCCC4)cc13)CC2`, the composite z-score in the test with Albumin (Bos taurus) is 0.822; in test [2] it was -0.337; in [3], -0.126; in test [4], 0.619; in test [5], 1.52; in test [6] it was 0.491. The composite z-score worked out at 1.29 in the test with Sam68 (KHDRBS1), 0.739 in test [7] and 1.18 in [8]. In addition, in test [1], the composite Z-score was -0.195 (inactive).
In the case of `CCCCC(CC)C(O)C1C=CC2C(=O)N(c3ccccc3)C(=O)C2N1Nc1ccc([N+](=O)[O-])cc1` (stereo not given), the composite z-score was 0.985 with Albumin (Bos taurus); 0.44 in test [2]; -0.161 in test [3]; 0.652 in test [4]; 1.86 in test [5]; 0.914 in test [6]. Moreover, the results for the composite z-score (in the test on Sam68 (KHDRBS1); in test [7]; in [8]) were 1.31, 0.0772 and 1.18, respectively. Also, the composite Z-score in [1] was -0.189 (inactive).
For `C=C(/C(=C/C[C@@H](OC(=O)c1ccncc1)c1ccccc1OCCO)c1cc(C(=O)OC)ccc1OC)C(C)C`, the composite z-score with Albumin (Bos taurus) was 0.359; in test [2], 0.138; in [3], -0.0895; in test [4], 0.676; in [5], 1.75; in test [6], 0.457. In addition, the composite z-score in the test on Sam68 (KHDRBS1) came out at 1.25; in test [7] it was 0.0435; in [8] it was 0.474. The composite Z-score in test [1] was -0.0951 (inactive).
As for `O=C1O[C@@H](c2ccccc2)[C@@H](c2ccccc2)N2[C@@H](c3ccccc3OCCO)[C@]3(C(=O)Nc4ccccc43)[C@@H](C(=O)NC[C@H](O)c3ccccc3)[C@H]12`, the composite z-score with Albumin (Bos taurus) is 0.641; in [2], -0.213; in test [3] it was -0.14; in test [4], 0.586; in test [5], 1.32; in test [6], 0.487. The composite z-score with Sam68 (KHDRBS1) is 0.9; in test [7], -1.15; in test [8] it was 0.196. In test [1], the composite Z-score was -0.0662 (inactive).
Consider `CC(=O)N1Cc2ccccc2C[C@]2(N=C(c3ccc(OCCCO)cc3)O[C@@H]2c2ccccc2)C1=O`, for which the composite z-score with Albumin (Bos taurus) is -0.569; in test [2], 0.0242; in test [3], -0.0424; in test [4], 0.552; in test [5], 2.87; in test [6], 0.451. For the same compound, the composite z-score in the test on Sam68 (KHDRBS1) was determined as 1.3; in [7] it was 0.15; in test [8], 1.13. Also, in test [1], the composite Z-score was 0.581 (inactive).
In the case of `COc1ccc(C#Cc2ccc3c(c2)[C@]2(C(=O)N3)[C@H](C(=O)N3CCc4cc(OC)c(OC)cc4C3)[C@H]3C(=O)O[C@H](c4ccccc4)[C@H](c4ccccc4)N3[C@@H]2c2ccc(O)cc2)cc1`, the composite z-score was 0.845 in the test with Albumin (Bos taurus); 0.0562 in [2]; 0.0397 in test [3]; 0.432 in [4]; 1.46 in test [5]; -0.0296 in test [6]. Moreover, the composite z-score in the test on Sam68 (KHDRBS1) was 1.3; in [7], 0.137; in test [8], 1.13. Further, the composite Z-score in test [1] is 1.1 (inactive).
As to `COCCOC(=O)N1C(=O)[C@@]2(c3ccccc31)[C@H](c1ccc(OCCO)cc1)N1[C@H](c3ccccc3)[C@H](c3ccccc3)OC(=O)[C@H]1[C@@H]2C(=O)Nc1nc2ccccc2s1`, the composite z-score with Albumin (Bos taurus) was 0.903; in test [2] it was -0.0059; in test [3] it was -0.0089; in test [4] it was 0.55; in [5], 2.74; in [6] it was 0.676. Besides, the composite z-score in the test on Sam68 (KHDRBS1) is 1.3; in test [7], 0.232; in test [8] it was 1.17. Also, the composite Z-score in test [1] was 0.171 (inactive).
In the case of `CCCC[C@@H]1C[C@H]1[C@@H](NC(=O)c1ccccc1)c1ccc(Cl)cc1`, the composite z-score is -0.413 with Albumin (Bos taurus); -0.414 in test [2]; -0.179 in [3]; -0.527 in test [4]; 0.847 in test [5]; -0.905 in [6]. The figures for the composite z-score (with Sam68 (KHDRBS1); in [7]; in test [8]) were -1.35, -2.74 and -1.6, respectively. For the same compound, the composite Z-score in test [1] is 0.0169 (inactive).
With `O=C1c2ccccc2[C@@]2(Cc3ccccc3N(C3CC3)C2=O)[C@H](c2ccc(CO)cc2)N1C1CCCCC1`, the composite z-score with Albumin (Bos taurus) was 0.804; in test [2] it was -0.125; in test [3], -0.0804; in test [4], 0.269; in test [5] it was 0.154; in test [6], 0.586. For the same compound, the results for the composite z-score (with Sam68 (KHDRBS1); in test [7]; in [8]) were -0.728, -0.431 and -1.02, respectively. In test [1], the composite Z-score is -0.481 (inactive).
In the case of `[N-]=[N+]=Nc1ccccc1[C@@H]1OC(c2ccc(OCCCO)cc2)=N[C@]1(CCS(=O)(=O)c1ccccc1)C(=O)NCCN1CCOCC1`, the composite z-score with Albumin (Bos taurus) is 0.734; in [2], 0.178; in test [3] it was -0.0267; in [4], 0.485; in test [5] it was 2.71; in test [6] it was 0.21. For the same compound, the composite z-score with Sam68 (KHDRBS1) was 1.29; in test [7], -0.22; in [8] it was 0.478. In addition, the composite Z-score in [1] is 0.131 (inactive).
In the case of `C=CC[C@]1(C(=O)N(C)C)N=C(c2ccc(OCCCO)cc2)O[C@H]1c1ccccc1N=[N+]=[N-]`, the composite z-score with Albumin (Bos taurus) amounted to 1.07; in test [2] it was 0.266; in test [3], 0.0805; in test [4], 0.489; in test [5], 2.81; in [6], 0.55. For the same compound, the figures for the composite z-score (with Sam68 (KHDRBS1); in test [7]; in test [8]) were 1.3, -0.811 and 0.877, respectively. The composite Z-score in [1] is 0.298 (inactive).
